Compound activity from PubChem.
Only some compounds are listed: those with a hit (about 1.8% of all), similar ones and a draw of the others.
Exocytosis inh: blocks lytic granule exocytosis; inhibition, % at 10 µM; AID 651702; hit rate 0.66% among 360,000; TALL-104 LAMP-1 surface exposure, flow cytometry; cells stimulated with thapsigargin and PMA;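 active means inhibition above about 55%, limit read from the data; inconclusive means no clear call, values can overlap the other calls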
GC-A act: GC-A (human) enzyme activation; AID 1671463; hit rate 0.14% among 370,000; P16066; activation, % at 10 µM; HEK293 GC-A cells, cGMP TR-FRET, EC30 ANP; 0% at EC30 ANP, 100% saturating ANP; in the data active means activation above about 40%
GC-B act: GC-B (human) receptor activation; P20594; HEK293-GC-B cells, CNP EC30, cGMP TR-FRET; 0% at EC30 CNP, 100% saturating CNP; activation, % at 10 µM; hit rate 0.11% among 370,000; AID 1920062;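 active means activation at 10 µM reaching about 35% in either raw or pattern-adjusted values, limit read from the data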
Myeloid diff MLP: promotes myeloid progenitor differentiation; hit rate 1% among 360,000; ER-HoxA9 myeloid progenitors, lysozyme-GFP differentiation, flow cytometry; calls only at 10 µM;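 active means normalized GFP-positive differentiation at or above the plate's own cutoff, the solvent-only control mean plus 3 SD; inconclusive means no clear call, values can overlap the other calls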;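 further: cells exposed to compound for four days before flow analysis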
The depositor's hits bear a star; i = inactive; ? = inconclusive; · = not tested or not shown; + = active, no number; ! = a repeat was not active.

SMILES	Exocytosis inh	GC-A act	GC-B act	Myeloid diff MLP
O=C(C[n+]1cccc2ccccc21)c1ccc([N+](=O)[O-])cc1	-1	6	2	+
CCCCc1ccc(NC(=O)c2ccc(N(C)S(C)(=O)=O)cc2)cc1	14	-6	-3	?
Cc1cccc(-n2c(SCC(=O)Nc3ncc(Cl)cc3Cl)nc3ccccc32)c1	-3	7	15	+
CN(C)C(=O)c1cc2c(c(-c3cccc(C4=CCCCC4)c3)n1)[C@@H](CCO)N(S(=O)C(C)(C)C)C2 (some centres undefined)	5	-4	2	i
C=CCN1[C@H](C#N)[C@@H](c2ccccc2)[C@H]1CO	·	1	2	·
O=C(N/N=C/C=C\c1ccccc1)c1cnccn1	4	-4	-1	i
COc1cc2[nH]c(=S)nc(NCc3ccccc3)c2cc1OC	-4	1	-3	i
CC1CCC2(CCC(=O)N2C[C@@H](O)c2ccccc2)CC1 (some centres undefined)	·	0	-4	·
CCOC(=O)C1CCN(CC(O)COc2ccc(C(C)(C)C)cc2)CC1 (centres undefined)	-4	4	0	+
Cc1cccc(/C=C2/Sc3ccc(C(=O)NCCCN4CCOCC4)cc3NC2=O)c1	60*	6	2	i
CCCc1nnc(NC(=O)CCC(=O)NCc2ccccc2OC)s1	8	-3	2	i
COc1ccc(C=O)cc1COc1ccc(F)cc1F	4	26	-1	i
CCOC(=O)C1=C(C)N=c2sc(=Cc3cc(Cl)c(OCC(=O)O)c(OC)c3)c(=O)n2C1c1ccccc1Cl (centres undefined)	7	-10	0	+
Cn1c(C(=O)NCCCN2CCOCC2)cc2c(=O)n(C)c3ccccc3c21	2	4	-1	i
CN(CC(=O)Nc1ccccc1Br)C(=O)CNC(=O)c1ccc(Oc2ccccc2)cc1	-2	3	2	+
COc1ccc(/C=N/NC(=O)c2ccc(CN3c4cccc5cccc(c45)S3(=O)=O)cc2)cc1	-7	-2	0	i
COC(=O)C1=CN(c2ccc3c(c2)OCO3)C(N)=C(C#N)C1c1ccccc1 (centres undefined)	2	10	1	+
N#Cc1ccc(CSc2nnc(-c3c[nH]c4ccccc34)n2-c2ccccc2)cc1	96*	-28	-16	i
O=C1C=CC(=Nc2cccc3c2C(=O)c2ccccc2-3)O1	0	·	·	i
O=c1[nH]c2ccccc2n2c(=S)[nH]nc12	6	3	-3	i
CCCCCC1CC(=O)NC1(C(=O)OCC)C(=O)OCC (centres undefined)	21	0	-7	i
C#CC[N+](C)(C)CCCCCCCCCC	9	-1	4	?
CCOC(=O)[C@]12CCC=C1N(Cc1ccc(Cl)cc1Cl)C(=O)[C@H](CC(=O)NCc1ccc(C)o1)C2	-4	-11	4	i
O=C(O)COCC(=O)N1CCCN(c2ccc(C(F)(F)F)cn2)CC1	-9	2	4	+
COc1ccc(NC(=S)NCC(c2ccco2)N2CCCC2)cc1 (centres undefined)	0	-2	2	i
SMILES	Exocytosis inh	GC-A act	GC-B act	Myeloid diff MLP
CCOC(=O)c1ccc(NC(=O)COC)cc1	0	-3	6	i
COc1cccc(CNC(=O)COC(=O)CNC(=O)c2ccc(-c3ccccc3)cc2)c1	-1	47*	8	i
C#CCOCCOCCOCCNc1nc(N2CCN(C(=O)[C@H]([C@@H](C)CC)n3cc(CCCCN)nn3)CC2)nc(N2CCN(C(=O)[C@H](C)n3cc(CCC(=O)O)nn3)CC2)n1	-2	3	53*	i
Cc1ccc(CN2CCCCC(NC(=O)c3ccc4ccccc4c3)C2=O)cc1 (centres undefined)	·	-2	-7	·
CCc1ccc(-c2cc(C)no2)cc1S(=O)(=O)N1CCN(c2ccc(F)cc2)CC1	1	-12	-6	+
CCN1CCN(c2ncnc3scc(-c4ccc(C)c(C)c4)c23)CC1	82*	-10	-10	i
CCN(CC)c1ccc(/C=N/NC(=O)c2ccc3nc[nH]c3c2)c(O)c1	67*	·	·	+
O=C1N=C(N2CCOCC2)S/C1=C/c1cccs1	-2	-4	-2	+
COc1ccc([C@H]2/C=C\CN(S(=O)(=O)/C=C/c3ccccc3)[C@@H](C)C(=O)N2Cc2ccc(F)cc2)cc1	11	-1	0	+
C=CCNC(=S)N1CCC2CC1c1c(Cl)cccc12 (centres undefined)	-1	3	1	i
c1ccc2c(c1)ncc1cccn12	-3	-3	3	i
Nc1c(N(CCC2=CCCCC2)C(=O)c2ccc([N+](=O)[O-])o2)c(=O)[nH]c(=O)n1Cc1ccccc1	-3	9	3	+
CCC(C(=O)Nc1ncn[nH]1)(C(F)(F)F)C(F)(F)F	2	-3	1	+
CCCCCCCCN1C(=O)[C@H](CC(=O)NCc2ccc(OC)c(OC)c2)C[C@@]2(C(=O)OCC)CCCC=C12	4	0	5	i
COc1ccc(CNC(=O)c2ccc(Cl)c(S(=O)(=O)N3CCOCC3)c2)cc1OC	-5	·	·	+
Oc1c(N=Nc2ccccn2)ccc2ccccc12	102*	-10	-10	i
CC(Cc1ccccc1)C(=O)N[C@@H](CO)Cc1ccccc1 (some centres undefined)	-10	1	-2	+
COc1cc2c3nnc(-c4ccc(F)cc4)c-3cn(Cc3ccc(C)cc3)c2cc1OC	21	28	24	+
O=C(CSc1nnc(-c2ccco2)n1-c1ccc(Cl)cc1)Nc1ccc(S(=O)(=O)Nc2nccs2)cc1	·	0	-2	·
COP(=O)(O)C(Cc1ccccc1)NC(=O)OCc1ccccc1 (centres undefined)	·	3	1	·
COc1ccc2c(c1O)-c1ccccc1CCN(C)C2	-2	2	3	i
Cc1sc2ncnc(N3CCC(C(=O)Nc4cc(S(C)(=O)=O)ccc4Cl)CC3)c2c1C	-9	-4	-5	i
O=C1NC(Cc2ccccc2)c2nc3ccc(Cl)cc3c(=O)n2-c2cc3ccccc3cc21 (centres undefined)	1	-1	10	i
Cc1ccc(C2=NN(S(C)(=O)=O)C(c3ccc4c(c3)OCO4)C2)cc1 (centres undefined)	-4	1	-5	+
Cc1ccc(-c2cc(-c3ccc(C)o3)nc(N)c2C#N)cc1	3	14	16	+
CC1C(=O)N(Cc2cn(CCC3OCCCO3)nn2)CCS(=O)(=O)N1Cc1ccc(-c2ccncc2)cc1 (centres undefined)	3	-6	4	i
COc1ccccc1NC(=O)C(Sc1ccccc1)c1ccccc1 (centres undefined)	-5	0	-3	i
O=[N+]([O-])c1c(Nc2ccc(O)cc2)cc(Cl)c2nonc12	-13	62*	50*	?
